Laboratory results as given in PubChem BioAssay (NCATS).
Several values for one entry are separate records, joined by “and”; a condition that tells them apart may be missing. Equal entries are not always repeated. Unmarked numbers belong to inactive results. Results filed as inconclusive are left out. Entries that show only a call come without a potency. Activity calls are given as the source filed them. Unless noted, calls come from the whole dose curve; as a rule, active = well fitted curve in the direction sought with a large enough effect; inconclusive = small, poorly fitted or top-dose-only effect, or another doubt; inactive = no such curve, though single readings can be large; an effect the other way counts as inactive or inconclusive.

Assays:
[1] = qHTS for compounds that reverse cellular toxicity of Amyloid beta (A-beta) peptide in yeast: LOPAC Validation Assay (AID 720559)
Method in brief: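 Yeast cells expressing toxic A-beta were combined with pinned compounds in growth medium and incubated 48 hr at 30 C. Growth was read as absorbance at 600 nm and normalized to DMSO and to an equimolar FeCl3/clioquinol positive control.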

[2] = qHTS for Activators of Parkin Expression: LOPAC Validation Assay (NLuc Reporter) (AID 720572; note: potency is the fitted concentration of half-maximal effect)
Method in brief: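 Parkin promoter-driven FLuc/NLuc neuronal reporter cells; 24 h plating, 7-pt dose response, 24 h at 37 C/5% CO2; FLuc then NanoLuc reagent, 10 min each, luminescence; DMSO/positive control normalized.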

[3] = qHTS for Activators of Parkin Expression: LOPAC Validation Assay (FLuc Reporter) (AID 720573)
Method in brief: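 Neuronal cell line stably carrying FLuc/NLuc coincidence reporter under Parkin promoter; cells plated 24 h, then compounds added in 7-point dose response for 24 h at 37 C. FLuc luminescence read; normalized to DMSO and positive control (100%).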

[4] = biological target: T1, Hexokinase-4 (Homo sapiens) + Glucokinase regulatory protein (Homo sapiens) (UniProt P35557+Q14397); test: qHTS assay for inhibitors of recombinant human GCK-GKRP interaction: Diaphorase-coupled assay (AID 743205)
Method in brief: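 GST-GCK (10 nM) with FLAG-GKRP (10 nM), 5 mM glucose and 0.4 mM ATP in pH 7.6 Hepes; compounds preincubated 20 min with substrate. G6PDH/diaphorase coupling converts resazurin to resorufin, read kinetically (ex 525/em 590 nm) for 30 min.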

[5] = biological target: T1, Hexokinase-4 (Homo sapiens) + Glucokinase regulatory protein (Homo sapiens); test: qHTS assay for inhibitors of recombinant human GCK-GKRP interaction: ADP-Glo assay (AID 743206)
Method in brief: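 GST-GCK and FLAG-GKRP (15 nM each in the dispensed mix, with 2 uM S6P) react with 0.4 mM ATP and 5 mM glucose (final) in Hepes pH 7.6 for 60 min at room temperature. ADP is measured by ADP-Glo luminescence.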

[6] = biological target: T1, Hexokinase-4 (Homo sapiens) + Glucokinase regulatory protein (Homo sapiens); test: qHTS assay for inhibitors of recombinant human GCK-GKRP interaction: HTRF assay (AID 743207)
Method in brief: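 GST-GCK and FLAG-GKRP (5 nM each) were combined with 2 uM S6P in pH 7.1 Hepes/MgCl2/KCl/DTT buffer, then compound and anti-FLAG XL665/anti-GST K antibodies were added. After 60 min at room temperature, HTRF 665/615 nm emission was read.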

[7] = qHTS Assay for Identifying Gametocytocidal Compounds (AID 743244);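 note: actives lower the fluorescent signal which means gametocytes are killed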; conditions: P. falciparum 3D7 stage III-V gametocytes, alamarBlue, 72 h; max response: stronger effect = lower value
Method in brief: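 Stage III–V gametocytes of P. falciparum 3D7 were seeded at 20,000 cells/well onto pre-dispensed compounds. After 72 h, 37 °C, 5% CO2, alamarBlue was added for another 24 h.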

[8] = qHTS assay for measurement of the activity of small molecule inhibitors on Zika virus induced Caspase-3 activity in human iPSC derived neural progenitor cells (hNPCs) (AID 1224857); note: nearly all actives have a fitted effect of over 65% in size
Method in brief: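 Values are percent inhibition of virus-induced caspase-3/7 signal, scaled between uninfected cells and ZIKV-infected cells. Infection used 2 FFU/cell for 6 h after 1 h compound exposure.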

[9] = qHTS assay for small molecule agonists of the antioxidant response element (ARE) signaling pathway measured by Nrf2-dependant transcriptional activity (AID 720636; active = well fitted curve in the direction sought with a large enough effect in the repeat runs; an effect the other way counts as inactive or inconclusive)
Method in brief: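 ARE-luc HepG2 cells carrying an Nrf2-responsive luciferase reporter were plated in medium with 1% dialyzed FBS, left 6 hr at 37 C to attach, then exposed to compound for 16 hr. Luciferase luminescence was read after ONE-Glo addition.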

[10] = qHTS assay for small molecule agonists of the antioxidant response element (ARE) signaling pathway measured by Nrf2-dependant transcriptional activity - cell viability counter screen (AID 720653; active = well fitted curve in the direction sought with a large enough effect in the repeat runs; an effect the other way counts as inactive or inconclusive); conditions: ARE-bla HepG2 viability, CellTiter-Glo ATP luminescence, 16 h; max response: stronger effect = lower value
Method in brief: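 Cytotoxicity counter screen: intracellular ATP quantified by CellTiter-Glo luminescence in the same ARE-bla HepG2 plates, after 16 h compound exposure and a 2 h beta-lactamase substrate step.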

[11] = qHTS assay for cell viability of HEK293 cells (AID 743288); conditions: ATP luminescence (CellTiter-Glo), 18 h; max response: stronger effect = lower value; note: nearly all actives have a fitted effect of over 50% in size
Method in brief: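 Parental HEK293 cells were seeded at 2,000 cells/well, rested at least 5 h at 37 C, then exposed to compounds in DMSO for 18 h at 37 C. Viability was read as ATP-dependent luciferase luminescence after 30 min at room temperature.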

[12] = qHTS assay for cell viability of the p53RE-bla HCT-116 cell line (AID 743292); note: nearly all actives have a fitted effect of over 55% in size
Method in brief: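 CellSensor p53RE-bla HCT-116 cells, 4,000/well, preincubated 5 h at 37 C, then exposed to compounds in DMSO for 16 h at 37 C. Viability read as CellTiter-Glo luminescence (intracellular ATP) after 30 min at room temperature.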

T1 sequence (P35557 whole entry, looked up): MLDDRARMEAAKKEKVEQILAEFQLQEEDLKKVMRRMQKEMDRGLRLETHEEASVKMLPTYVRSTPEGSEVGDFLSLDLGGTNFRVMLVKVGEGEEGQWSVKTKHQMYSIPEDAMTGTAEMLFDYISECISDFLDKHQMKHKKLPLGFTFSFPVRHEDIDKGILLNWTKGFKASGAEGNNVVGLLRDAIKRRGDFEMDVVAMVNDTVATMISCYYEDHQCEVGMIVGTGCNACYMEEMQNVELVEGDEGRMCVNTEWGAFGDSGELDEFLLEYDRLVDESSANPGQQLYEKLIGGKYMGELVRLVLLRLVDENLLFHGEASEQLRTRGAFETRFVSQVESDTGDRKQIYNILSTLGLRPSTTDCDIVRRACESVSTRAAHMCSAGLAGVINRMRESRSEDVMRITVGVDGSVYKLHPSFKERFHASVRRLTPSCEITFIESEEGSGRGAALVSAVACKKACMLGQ
T1 sequence (Q14397 whole entry, looked up): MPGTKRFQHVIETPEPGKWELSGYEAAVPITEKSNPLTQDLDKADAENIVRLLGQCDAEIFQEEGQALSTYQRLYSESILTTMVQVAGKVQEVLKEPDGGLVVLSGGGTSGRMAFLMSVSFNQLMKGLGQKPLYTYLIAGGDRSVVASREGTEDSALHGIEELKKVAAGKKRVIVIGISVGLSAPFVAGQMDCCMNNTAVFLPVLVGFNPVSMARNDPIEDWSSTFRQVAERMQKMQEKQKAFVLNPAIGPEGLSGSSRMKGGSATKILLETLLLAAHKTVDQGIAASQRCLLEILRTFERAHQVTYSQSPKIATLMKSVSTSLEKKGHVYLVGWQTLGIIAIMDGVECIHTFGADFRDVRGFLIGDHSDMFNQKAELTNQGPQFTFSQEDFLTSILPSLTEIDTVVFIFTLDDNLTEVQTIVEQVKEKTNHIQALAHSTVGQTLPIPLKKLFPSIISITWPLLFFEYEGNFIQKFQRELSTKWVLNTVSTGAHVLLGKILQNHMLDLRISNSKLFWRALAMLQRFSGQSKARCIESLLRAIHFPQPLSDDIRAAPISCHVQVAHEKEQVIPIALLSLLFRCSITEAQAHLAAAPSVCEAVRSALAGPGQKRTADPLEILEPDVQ

SMILES | outcome [1] | Potency [2] | outcome [3] | outcome [4] | outcome [5] | Potency [6] | max response [7] | outcome [8] | outcome [9] | max response [10] | max response [11] | outcome [12]
O=C(CCCN1CCC(O)(c2cccc(C(F)(F)F)c2)CC1)c1ccc(F)cc1 | inactive | inactive | inactive | inactive | inactive | inactive | 20% | inactive |  |  |  | 
COC(=O)C1=C(C)NC(C)=C(C(=O)OCCN(C)Cc2ccccc2)C1c1cccc([N+](=O)[O-])c1 (stereo unspecified) | inactive | 16.4 µM (active) | inactive |  |  |  |  | inactive |  |  |  | 
C[C@]12CCC(=O)C=C1CC[C@@H]1[C@@H]2C(=O)C[C@@]2(C)[C@H]1CC[C@]2(O)C(=O)CO | inactive | inactive | inactive | inactive | inactive | inactive | -0.251% and -12.4% | inactive | inactive | -5.48% | -1.33% | inactive
CC(=O)[C@@]1(O)CC[C@H]2[C@@H]3CCC4=CC(=O)CC[C@]4(C)[C@H]3CC[C@@]21C | inactive | inactive | inactive | inactive | inactive | inactive | 5.26% and 15.8% | inactive | inactive | -7.45% | -17.3% | inactive
NS(=O)(=O)c1cc2c(cc1Cl)NC(C1CC3C=CC1C3)NS2(=O)=O (stereo unspecified) | inactive | inactive | inactive | inactive | inactive | inactive | -0.791% and -20.2% | inactive |  |  |  | 
OCCN1CCN(CC/C=C2/c3ccccc3Sc3ccc(C(F)(F)F)cc32)CC1 | inactive | inactive | inactive | inactive | inactive | inactive |  | inactive |  |  |  | 
CCN1CCC[C@H]1CNC(=O)c1c(O)c(Cl)cc(Cl)c1OC | inactive | inactive | inactive | inactive | inactive | inactive | 5.28% and 32.3% | inactive |  |  |  | 
CC(C)(Oc1ccc(CCNC(=O)c2ccc(Cl)cc2)cc1)C(=O)O | inactive | inactive | inactive | inactive | inactive | inactive | 5.91% and 17.9% | inactive | inactive | -11.9% | -0.154% | inactive
Cc1ccc(S(=O)(=O)NC(=O)NN2CCCCCC2)cc1 | inactive | inactive | inactive | inactive | inactive | inactive | -5.27% and 9.03% | inactive |  | 1.34% | -0.908% | inactive
COc1ccc(CCN(C)CCCC(C#N)(c2cc(OC)c(OC)c(OC)c2)C(C)C)cc1OC (stereo unspecified) | inactive | inactive | inactive | inactive | inactive | inactive | 12.4% and 4.11% | inactive |  |  |  | 
CN(C)CCCN1c2ccccc2Sc2ccc(C(F)(F)F)cc21 | inactive | inactive | inactive | inactive | inactive | inactive |  | inactive |  |  |  | 
CCCN(CCC)C(=O)C(CCC(=O)O)NC(=O)c1ccccc1 (stereo unspecified) | inactive | inactive | inactive | inactive | inactive | inactive | 9.09% and 23.8% | inactive |  |  |  | 
CC(N=C(NC#N)Nc1ccncc1)C(C)(C)C (stereo unspecified) | inactive | inactive | inactive | inactive | inactive | inactive | 14.1% and -10.9% | inactive |  |  |  | 
CN(C)C/C=C(/c1ccc(Br)cc1)c1cccnc1 | inactive | inactive | inactive | inactive | inactive | inactive | -5.39% and -10% | inactive |  |  |  | 
CC(=O)Nc1nnc(S(N)(=O)=O)s1 | inactive | inactive | inactive | inactive | inactive | inactive | 9.9% and 9.69% | inactive | inactive | 1.81% | -6.47% | inactive
c1cnc(N2CCN(Cc3ccc4c(c3)OCO4)CC2)nc1 | inactive | inactive | inactive | inactive | inactive | inactive | 1.5% | inactive |  |  |  | 
CC(C)(C)c1ccc(C(=O)CCCN2CCC(OC(c3ccccc3)c3ccccc3)CC2)cc1 | inactive | inactive | inactive | inactive | inactive | inactive |  | inactive |  |  |  | 
NC(Cc1ccc(Cl)cc1)C(=O)O (stereo unspecified) | inactive | inactive | inactive | inactive | inactive | inactive | 3.16% | inactive |  |  |  | 
CN(C)CCCN1c2ccccc2Sc2ccccc21 | inactive | inactive | inactive | inactive | inactive | inactive |  | inactive |  |  |  | 
COC(=O)[C@@H](N)Cc1ccc(O)c(O)c1 | inactive | inactive | inactive | inactive | inactive | inactive | 43.3% | inactive |  |  |  | 
